Measurements taken from the supplement of paper PMC10037445.
In all, about 2,900 compounds were measured (“NF-kB SEAP reporter activity, fold change vs agonist alone”: median about 0.99, highest 2% from about 2.6 on). What follows is part of a selection rich in the highest values, with near analogues and random picks from the rest.

Experiments:
RAW-Dual [1] = experiment: NF-kB SEAP reporter activity, fold change vs agonist alone; cytotoxicity flag (confluency mask): not cytotoxic; higher = enhanced NF-kB activity
How it was run: (§1)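 Supernatant from RAW-Dual macrophages was read after 20 hours for IRF by QuantiLuc luminescence and for NF-κB by QuantiBlue absorbance at 620 nm. The cells (50,000 cells/well in DMEM, 384-well plates, 37 °C, 5% CO2) had received 50 nL of library stock by pin tool and, 1 h later, a PRR agonist. Reporter activity is expressed relative to agonist-alone wells as fold change, and wells were flagged cytotoxic if IncuCyte confluency was under 70% of agonist controls in both mask sets.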

RAW-Dual [2] = experiment: NF-kB SEAP reporter activity, fold change vs agonist alone; higher = enhanced NF-kB activity
How it was run: as §1

RAW-Dual [3] = experiment: NF-kB SEAP reporter activity, fold change vs agonist alone; cytotoxicity flag (confluency mask): cytotoxic (confluency <70% of control); higher = enhanced NF-kB activity
How it was run: as §1

[4] = agonist: ODN 1826 (TLR9) 0.5 ug/mL
[5] = agonist: Pam2CSK4 (TLR2/6) 0.1 ug/mL
[6] = agonist: Pam3CSK4 (TLR2/1) 0.1 ug/mL
[7] = library stock concentration (final ~1000-fold dilution): 10 mM, cytotoxicity flag (confluency mask): not cytotoxic, agonist: Imiquimod (TLR7) […]
[8] = library stock concentration (final ~1000-fold dilution): 10 mM, cytotoxicity flag (confluency mask): not cytotoxic, agonist: MPLA (TLR4) […]

CC(C(=O)O)c1ccc(C(=O)c2cccs2)cc1 (configuration not stated) (library stock concentration (final ~1000-fold dilution): 10 mM)
NF-kB SEAP reporter activity (RAW-Dual [1]; agonist: LPS (TLR4) 0.1 ug/mL): 1.19
NF-kB SEAP reporter activity (RAW-Dual [1]; [4]): 0.999
NF-kB SEAP reporter activity (RAW-Dual [1]; [5]): 1.06
NF-kB SEAP reporter activity (RAW-Dual [1]; [6]): 1.07

CC(C(=O)O)c1ccc(C(=O)c2cccs2)cc1 (configuration not stated)
NF-kB SEAP reporter activity (RAW-Dual [2]; [7]): 0.601
NF-kB SEAP reporter activity (RAW-Dual [2]; [8]): 0.825

CCCS(=O)c1ccc2nc(NC(=O)OC)[nH]c2c1 (configuration not stated)
NF-kB SEAP reporter activity (RAW-Dual [2]; [7]): 1.04
NF-kB SEAP reporter activity (RAW-Dual [2]; [8]): 0.808

COC(=O)Nc1nc2ccc(C(=O)c3cccs3)cc2[nH]1
NF-kB SEAP reporter activity (RAW-Dual [2]; library stock concentration (final ~1000-fold dilution): 10 mM, cytotoxicity flag (confluency mask): cytotoxic (confluency <70% of control), agonist: Imiquimod (TLR7) […]): 2.68
NF-kB SEAP reporter activity (RAW-Dual [2]; library stock concentration (final ~1000-fold dilution): 10 mM, cytotoxicity flag (confluency mask): cytotoxic (confluency <70% of control), agonist: MPLA (TLR4) […]): 2.1

CCCS(=O)c1ccc2nc(NC(=O)OC)[nH]c2c1 (configuration not stated) (library stock concentration (final ~1000-fold dilution): 10 mM)
NF-kB SEAP reporter activity (RAW-Dual [1]; agonist: LPS (TLR4) 0.1 ug/mL): 1.06
NF-kB SEAP reporter activity (RAW-Dual [1]; [4]): 0.948
NF-kB SEAP reporter activity (RAW-Dual [1]; [5]): 1.05
NF-kB SEAP reporter activity (RAW-Dual [1]; [6]): 1.09

COC(=O)Nc1nc2ccc(C(=O)c3cccs3)cc2[nH]1 (library stock concentration (final ~1000-fold dilution): 10 mM)
NF-kB SEAP reporter activity (RAW-Dual [3]; agonist: LPS (TLR4) 0.1 ug/mL): 2.52
NF-kB SEAP reporter activity (RAW-Dual [3]; [4]): 3.14
NF-kB SEAP reporter activity (RAW-Dual [3]; [5]): 1.85
NF-kB SEAP reporter activity (RAW-Dual [3]; [6]): 1.76

CCCS(=O)(=O)NC1CC(N(C)c2ncnc3[nH]ccc23)C1 (configuration not stated)
NF-kB SEAP reporter activity (RAW-Dual [2]; [7]): 0.73
NF-kB SEAP reporter activity (RAW-Dual [2]; [8]): 0.764

CCCS(=O)(=O)NC1CC(N(C)c2ncnc3[nH]ccc23)C1 (configuration not stated) (library stock concentration (final ~1000-fold dilution): 10 mM)
NF-kB SEAP reporter activity (RAW-Dual [1]; agonist: LPS (TLR4) 0.1 ug/mL): 0.584
NF-kB SEAP reporter activity (RAW-Dual [1]; [4]): 0.746
NF-kB SEAP reporter activity (RAW-Dual [1]; [5]): 0.786
NF-kB SEAP reporter activity (RAW-Dual [1]; [6]): 0.875

Cl.O=C1c2cccc3c2C(CCC3)CN1C1CN2CCC1CC2 (configuration not stated)
NF-kB SEAP reporter activity (RAW-Dual [2]; library stock concentration (final ~1000-fold dilution): 10 mM water, cytotoxicity flag (confluency mask): not cytotoxic, agonist: Imiquimod (TLR7) […]): 0.577
NF-kB SEAP reporter activity (RAW-Dual [2]; library stock concentration (final ~1000-fold dilution): 10 mM water, cytotoxicity flag (confluency mask): not cytotoxic, agonist: MPLA (TLR4) […]): 0.711

Cl.O=C1c2cccc3c2C(CCC3)CN1C1CN2CCC1CC2 (configuration not stated) (library stock concentration (final ~1000-fold dilution): 10 mM water)
NF-kB SEAP reporter activity (RAW-Dual [1]; agonist: LPS (TLR4) 0.1 ug/mL): 0.985
NF-kB SEAP reporter activity (RAW-Dual [1]; [4]): 0.593
NF-kB SEAP reporter activity (RAW-Dual [1]; [5]): 0.966
NF-kB SEAP reporter activity (RAW-Dual [1]; [6]): 0.917

CCN(CC)CCNC(=O)c1c(C)[nH]c(/C=C2\C(=O)Nc3ccc(F)cc32)c1C.O=C(O)CC(O)C(=O)O
NF-kB SEAP reporter activity (RAW-Dual [2]; [7]): 0.892
NF-kB SEAP reporter activity (RAW-Dual [2]; [8]): 0.292

CCN(CC)CCNC(=O)c1c(C)[nH]c(/C=C2\C(=O)Nc3ccc(F)cc32)c1C.O=C(O)CC(O)C(=O)O (library stock concentration (final ~1000-fold dilution): 10 mM)
NF-kB SEAP reporter activity (RAW-Dual [1]; agonist: LPS (TLR4) 0.1 ug/mL): 0.295
NF-kB SEAP reporter activity (RAW-Dual [1]; [4]): 0.21
NF-kB SEAP reporter activity (RAW-Dual [1]; [5]): 0.27
NF-kB SEAP reporter activity (RAW-Dual [1]; [6]): 0.317

Cc1nn(CC(F)(F)F)cc1Nc1ncc(Br)c(NCc2ccc(S(N)(=O)=O)cc2)n1
NF-kB SEAP reporter activity (RAW-Dual [2]; [7]): 1.38
NF-kB SEAP reporter activity (RAW-Dual [2]; [8]): 1.33

Cc1nn(CC(F)(F)F)cc1Nc1ncc(Br)c(NCc2ccc(S(N)(=O)=O)cc2)n1 (library stock concentration (final ~1000-fold dilution): 10 mM)
NF-kB SEAP reporter activity (RAW-Dual [1]; agonist: LPS (TLR4) 0.1 ug/mL): 0.744
NF-kB SEAP reporter activity (RAW-Dual [1]; [4]): 1.28
NF-kB SEAP reporter activity (RAW-Dual [1]; [5]): 1.17
NF-kB SEAP reporter activity (RAW-Dual [1]; [6]): 1.54
